Measured values published in PubChem BioAssay (EPA / NIEHS).
“And” between values parts separate entries of the source, which are not always exact repeats. Equal values may be shown once. Records with an inconclusive call do not appear. The source made the active and inactive calls. Rule for the calls, unless noted: active = hit-call score of the fitted dose curve at least 0.9, where 1 is the maximum; inactive = score below 0.9.

Legend:
[1] = target: Retinoic acid receptor RXR-alpha (Homo sapiens) (UniProt P19793); test: ATG_RXRa_TRANS: Attagene TRANS-FACTORIAL HepG2 Assay for human Retinoid X Receptor alpha (RXRa) (AID 2283012; active = hit-call score of the fitted dose curve at least 0.9, where 1 is the maximum)
Outline: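 Measures exogenous chimeric NR-GAL4 activity in transfected HepG2 liver cells after 24 h of dosing. Induced reporter mRNA was detected by RT-PCR with capillary electrophoresis, and gain of signal was analysed against DMSO.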

[2] = target: human Retinoid X Receptor beta (RXRb), RXRB (gene 6257) (UniProt P28702); test: ATG_RXRb_TRANS: Attagene TRANS-FACTORIAL HepG2 Assay for human Retinoid X Receptor beta (RXRb) (AID 2283013; active = hit-call score of the fitted dose curve at least 0.9, where 1 is the maximum)
Outline: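 Chimeric receptor-Gal4 activity was assessed in transiently transfected human HepG2 cells after 24 h exposure. Transcripts from GAL4-UAS reporters were quantified by fluorescent RT-PCR and capillary electrophoresis, with DMSO as negative control and baseline.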

[3] = target: human Thyroid Receptor alpha (THRa1), THRA (gene 7067) (UniProt P10827); test: ATG_THRa1_TRANS: Attagene TRANS-FACTORIAL HepG2 Assay for human Thyroid Receptor alpha (THRa1) (AID 2283014; active = hit-call score of the fitted dose curve at least 0.9, where 1 is the maximum)
Outline: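 Transient HepG2 transfection, NR-Gal4 chimera driving GAL4-UAS reporters; 24 h compound exposure; total RNA, oligo(dT) RT, PCR, fluorescent primer extension, capillary electrophoresis. Upward direction vs DMSO control.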

[4] = read-out: E-selectin (Homo sapiens) (UniProt P16581); test: BSK_3C_Eselectin: BioMAP Diversity Plus: 3C Assay for Eselectin Biomarker Activity (AID 2283015); details: primary human endothelial cells (HUVEC); actives raise or lower the signal
Outline: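 HUVEC, 3C stimulation; compound exposure 24 h; E-selectin by ELISA; gain- or loss-of-signal fitted bidirectionally vs DMSO baseline.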

[5] = read-out: Interleukin-1 alpha (IL1a), IL1A (gene 3552); test: BSK_BE3C_IL1a: BioMAP Diversity Plus: BE3C Assay for Interleukin-1 alpha (IL1a) Biomarker Activity (AID 2283016); details: primary human bronchial epithelial cells; actives raise or lower the signal
Outline: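 Signal from IL-1a ELISA, taken 24 h after chemical dosing of human bronchial epithelial cells, is compared with DMSO as baseline using bidirectional curve fitting.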

[6] = read-out: Monocyte Chemoattractant Protein-1 (MCP1), CCL2 (gene 6347); test: BSK_4H_MCP1: BioMAP Diversity Plus: 4H Assay for Monocyte Chemoattractant Protein-1 (MCP1) Biomarker Activity (AID 2283018); details: primary human endothelial cells (HUVEC); actives raise or lower the signal
Outline: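 Endothelial cells from umbilical vein were treated with test chemical, then after 24 h MCP-1 levels were quantified by ELISA; endpoint values came from bidirectional fitting with DMSO as baseline of activity.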

[7] = read-out: Human Leukocyte Antigen - DR isotype (HLADR), HLA-DRA (gene 3122); test: BSK_3C_HLADR: BioMAP Diversity Plus: 3C Assay for Human Leukocyte Antigen - DR isotype (HLADR) Biomarker Activity (AID 2283019); details: primary human endothelial cells (HUVEC); actives raise or lower the signal
Outline: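 HUVEC, 3C stimulation, 24 h post-dose; HLA-DR by ELISA; bidirectional curve fit vs DMSO baseline; gain or loss of signal scored.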

[8] = read-out: Monokine induced gamma interferon (MIG), CXCL9 (gene 4283); test: BSK_3C_MIG: BioMAP Diversity Plus: 3C Assay for Monokine induced gamma interferon (MIG) Biomarker Activity (AID 2283021); details: primary human endothelial cells (HUVEC); actives raise or lower the signal;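 for AC50: MIG protein level measured by immunoassay in the treated endothelial cultures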
Outline: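 Endothelial primary cells (human umbilical vein) are dosed with test chemical in the 3C system. MIG levels are measured by ELISA at 24 h and fitted in both directions relative to DMSO.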

[9] = target: human Vitamin D Receptor (VDR), VDR (gene 7421) (UniProt P11473); test: ATG_VDR_TRANS: Attagene TRANS-FACTORIAL HepG2 Assay for human Vitamin D Receptor (VDR) (AID 2283022; active = hit-call score of the fitted dose curve at least 0.9, where 1 is the maximum)
Outline: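 RT-PCR/capillary electrophoresis read-out of reporter mRNA induction in transiently transfected HepG2; 24 h dosing; chimeric NR-Gal4 (TRANS format); gain-of-signal fit against DMSO baseline.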

[10] = BSK_3C_SRB: Viability Assessment in the BioMAP Diversity Plus: 3C Assay (AID 2283023); details: primary human endothelial cells (HUVEC);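 note: fitted both ways against DMSO so a hit may be signal rise or drop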
Outline: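 HUVEC, 24 h post-dose; 10% TCA fix, 0.1% SRB stain, A560 nm. Bidirectional curve fit vs DMSO negative control.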

[11] = read-out: Matrix Metallopeptidase 1 (MMP1), MMP1 (gene 4312); test: BSK_BE3C_MMP1: BioMAP Diversity Plus: BE3C Assay for Matrix Metallopeptidase 1 (MMP1) Biomarker Activity (AID 2283024); details: primary human bronchial epithelial cells; actives raise or lower the signal
Outline: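 MMP1 signal, measured by ELISA after a 24 h chemical exposure of human primary bronchial epithelial cells, is analysed with bidirectional fitting using DMSO as negative control.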

[12] = BSK_3C_Vis: BioMAP Diversity Plus: 3C Assay for Morphology Visualization (AID 2283025); details: primary human endothelial cells (HUVEC);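 note: fitted both ways so gain or loss versus DMSO counts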
Outline: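 Morphology read by light microscopy serves as a background control for the multiplexed 3C assay in human umbilical vein endothelial cells, taken 24 h after dosing, with DMSO as the negative control and bidirectional curve fitting.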

[13] = read-out: Pselectin, SELP (gene 6403); test: BSK_4H_Pselectin: BioMAP Diversity Plus: 4H Assay for Pselectin Biomarker Activity (AID 2283026); details: primary human endothelial cells (HUVEC); actives raise or lower the signal
Outline: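 Endothelial primary cells (human umbilical vein) are dosed, incubated 24 h, and assayed for surface P-selectin by ELISA; responses in either direction are fitted relative to the DMSO negative control.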

[14] = BSK_4H_SRB: Viability Assessment in the BioMAP Diversity Plus: 4H Assay (AID 2283027); details: primary human endothelial cells (HUVEC);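 note: cells exposed to compound for 24 h before staining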;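 for AC50: curves fitted both ways versus DMSO so AC50 may be loss or gain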
Outline: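 Cytotoxicity readout: sulforhodamine B (0.1%) staining of total protein after 10% TCA fixation, measured at 560 nm in human umbilical vein endothelium at 24 h. DMSO set the baseline; fitting was bidirectional.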

[15] = BSK_BE3C_SRB: Viability Assessment in the BioMAP Diversity Plus: BE3C Assay (AID 2283028); details: primary human bronchial epithelial cells;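 for AC50: fitted both ways so AC50 may mark signal gain or loss versus DMSO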
Outline: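 Primary human bronchial epithelium; chemical dosing, 24 h; 10% TCA fix, 0.1% SRB stain, A560; bidirectional fit vs DMSO baseline.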

[16] = read-out: Thrombomodulin, THBD (gene 7056); test: BSK_3C_Thrombomodulin: BioMAP Diversity Plus: 3C Assay for Thrombomodulin Biomarker Activity (AID 2283029); details: primary human endothelial cells (HUVEC); actives raise or lower the signal
Outline: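 Endothelial cells from umbilical vein are dosed with test chemical and incubated 24 h. Thrombomodulin is then quantified by ELISA, with DMSO serving as negative control and activity baseline.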

[17] = read-out: Urokinase-type plasminogen activator receptor (uPAR), PLAUR (gene 5329); test: BSK_4H_uPAR: BioMAP Diversity Plus: 4H Assay for Urokinase-type plasminogen activator receptor (uPAR) Biomarker Activity (AID 2283030); details: primary human endothelial cells (HUVEC); actives raise or lower the signal
Outline: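 HUVEC, 24 h post-dose; uPAR by ELISA; bidirectional fit vs DMSO baseline.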

[18] = read-out: Monocyte Chemoattractant Protein-1 (MCP1), CCL2 (gene 6347); test: BSK_3C_MCP1: BioMAP Diversity Plus: 3C Assay for Monocyte Chemoattractant Protein-1 (MCP1) Biomarker Activity (AID 2283017); details: primary human endothelial cells (HUVEC); actives raise or lower the signal
Outline: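 HUVEC, 3C system; 24 h chemical exposure; MCP-1 by ELISA; bidirectional curve fit vs DMSO baseline.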

[19] = read-out: Interleukin-8 (IL8), CXCL8 (gene 3576); test: BSK_3C_IL8: BioMAP Diversity Plus: 3C Assay for Interleukin-8 (IL8) Biomarker Activity (AID 2283020); details: primary human endothelial cells (HUVEC); actives raise or lower the signal
Outline: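 Endothelial primary cells of human umbilical vein origin are dosed with chemical; after 24 h the IL-8 biomarker is measured by ELISA, and concentration–response is fitted in both directions versus DMSO.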

Measured: AC50

Chain of human Retinoid X Receptor beta (RXRb), RXRB (gene 6257) (P28702 whole entry, looked up, the tested form may be a part): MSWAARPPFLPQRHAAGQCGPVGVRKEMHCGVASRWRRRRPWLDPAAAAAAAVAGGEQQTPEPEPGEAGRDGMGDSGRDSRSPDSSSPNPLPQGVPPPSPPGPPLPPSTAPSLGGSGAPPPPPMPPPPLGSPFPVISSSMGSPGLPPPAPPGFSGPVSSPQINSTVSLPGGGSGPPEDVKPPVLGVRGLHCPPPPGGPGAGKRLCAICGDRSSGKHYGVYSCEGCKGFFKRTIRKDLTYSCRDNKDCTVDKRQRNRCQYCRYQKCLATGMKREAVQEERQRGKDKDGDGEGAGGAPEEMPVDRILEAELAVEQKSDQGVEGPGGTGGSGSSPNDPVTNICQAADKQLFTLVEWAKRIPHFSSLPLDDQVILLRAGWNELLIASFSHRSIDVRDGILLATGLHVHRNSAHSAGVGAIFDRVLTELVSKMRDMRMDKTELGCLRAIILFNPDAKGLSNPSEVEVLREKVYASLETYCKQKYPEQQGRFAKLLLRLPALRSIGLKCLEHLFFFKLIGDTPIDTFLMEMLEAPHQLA
Chain of E-selectin (Homo sapiens) (P16581 whole entry, looked up): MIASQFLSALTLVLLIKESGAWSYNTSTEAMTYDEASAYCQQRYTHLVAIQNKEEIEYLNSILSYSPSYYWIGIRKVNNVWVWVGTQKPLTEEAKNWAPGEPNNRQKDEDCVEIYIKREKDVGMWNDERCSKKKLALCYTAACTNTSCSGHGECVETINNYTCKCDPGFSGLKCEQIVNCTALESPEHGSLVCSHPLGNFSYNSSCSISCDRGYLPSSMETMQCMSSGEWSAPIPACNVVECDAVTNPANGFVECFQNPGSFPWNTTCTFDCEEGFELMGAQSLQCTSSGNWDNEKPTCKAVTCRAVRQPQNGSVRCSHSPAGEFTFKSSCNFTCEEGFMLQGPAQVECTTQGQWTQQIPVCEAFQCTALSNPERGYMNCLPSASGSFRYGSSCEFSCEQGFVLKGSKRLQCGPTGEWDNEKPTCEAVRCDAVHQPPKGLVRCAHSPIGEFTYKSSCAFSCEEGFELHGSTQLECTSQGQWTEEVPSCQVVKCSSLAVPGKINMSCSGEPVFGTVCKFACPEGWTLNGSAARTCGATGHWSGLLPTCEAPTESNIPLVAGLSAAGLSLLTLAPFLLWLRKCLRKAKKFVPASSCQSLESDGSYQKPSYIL
Chain of Retinoic acid receptor RXR-alpha (Homo sapiens) (P19793 whole entry, looked up, the tested form may be a part): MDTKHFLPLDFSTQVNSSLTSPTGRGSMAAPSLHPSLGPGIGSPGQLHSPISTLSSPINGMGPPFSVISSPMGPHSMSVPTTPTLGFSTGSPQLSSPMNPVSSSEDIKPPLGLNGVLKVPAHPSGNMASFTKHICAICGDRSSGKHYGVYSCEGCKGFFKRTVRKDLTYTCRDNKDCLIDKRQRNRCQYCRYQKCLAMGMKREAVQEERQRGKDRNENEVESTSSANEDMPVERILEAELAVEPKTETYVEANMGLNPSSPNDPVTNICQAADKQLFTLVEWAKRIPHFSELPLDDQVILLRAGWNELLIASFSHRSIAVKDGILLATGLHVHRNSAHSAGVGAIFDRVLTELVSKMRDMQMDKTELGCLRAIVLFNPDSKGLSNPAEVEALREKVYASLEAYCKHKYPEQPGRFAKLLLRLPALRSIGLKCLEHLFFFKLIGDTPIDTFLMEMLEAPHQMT
Chain of human Thyroid Receptor alpha (THRa1), THRA (gene 7067) (P10827 whole entry, looked up, the tested form may be a part): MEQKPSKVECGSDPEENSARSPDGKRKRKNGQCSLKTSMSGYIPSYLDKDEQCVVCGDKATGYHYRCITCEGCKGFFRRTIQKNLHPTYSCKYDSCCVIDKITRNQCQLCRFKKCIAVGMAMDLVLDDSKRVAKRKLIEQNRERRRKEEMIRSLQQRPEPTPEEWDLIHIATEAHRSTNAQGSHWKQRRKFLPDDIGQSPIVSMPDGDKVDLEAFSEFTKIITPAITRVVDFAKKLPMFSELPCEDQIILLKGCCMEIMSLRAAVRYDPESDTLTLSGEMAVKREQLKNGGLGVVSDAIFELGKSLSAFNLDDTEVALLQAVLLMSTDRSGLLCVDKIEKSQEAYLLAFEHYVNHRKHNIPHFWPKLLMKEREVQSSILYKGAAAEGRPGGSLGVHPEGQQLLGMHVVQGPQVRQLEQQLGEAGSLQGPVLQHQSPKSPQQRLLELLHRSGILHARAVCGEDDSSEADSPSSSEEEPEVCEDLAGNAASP
Chain of human Vitamin D Receptor (VDR), VDR (gene 7421) (P11473 whole entry, looked up, the tested form may be a part): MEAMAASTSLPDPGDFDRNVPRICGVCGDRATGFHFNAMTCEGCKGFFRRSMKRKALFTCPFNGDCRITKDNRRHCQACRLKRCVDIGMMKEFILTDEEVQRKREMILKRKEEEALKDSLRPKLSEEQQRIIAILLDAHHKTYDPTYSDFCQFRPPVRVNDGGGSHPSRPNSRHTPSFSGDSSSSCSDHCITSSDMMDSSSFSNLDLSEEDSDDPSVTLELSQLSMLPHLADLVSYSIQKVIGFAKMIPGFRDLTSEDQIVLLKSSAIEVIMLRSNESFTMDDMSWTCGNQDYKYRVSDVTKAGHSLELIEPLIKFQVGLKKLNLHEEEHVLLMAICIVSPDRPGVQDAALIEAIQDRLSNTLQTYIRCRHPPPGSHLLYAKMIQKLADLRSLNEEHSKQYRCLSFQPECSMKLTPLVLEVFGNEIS

CCCCCCCCN(C)CCCCCCCC
active: [2] 43.5 µM
not listed: [18] | [19]
inactive: all other assays above

CCCOC(=O)c1cc(O)c(O)c(O)c1
not listed: [1] | [19]
inactive: all other assays above

CCN(Cc1cccc(S(=O)(=O)O)c1)c1ccc(C(=C2C=CC(=[N+](CC)Cc3cccc(S(=O)(=O)O)c3)C=C2)c2ccccc2S(=O)(=O)[O-])cc1
not listed: [2] | [6] | [18]
inactive: all other assays above

OCCO
not listed: [18]
inactive: all other assays above

Cc1cc(F)ccc1-c1cc(N2CC[C@@H](O)[C@H]2CO)ncc1N(C)C(=O)C(C)(C)c1cc(C(F)(F)F)cc(C(F)(F)F)c1
active: [4] 10.9 µM | [5] 14.6 µM | [18] 10 µM | [6] 6.91 µM | [7] 9.43 µM | [19] 9.76 µM | [8] 12.9 µM | [10] 9.17 µM | [11] 14.5 µM | [12] 10 µM | [13] 7.66 µM | [14] 11.9 µM | [15] 12.9 µM | [17] 10.2 µM
inactive: [1] | [9] | [16]

CCCCCCCCCC(=O)O
active: [2] 30.2 µM and 68.3 µM
not listed: [3] | [6] | [19]
inactive: all other assays above

Cc1cn([C@H]2C[C@H](N=[N+]=[N-])[C@@H](CO)O2)c(=O)[nH]c1=O
not listed: [3] | [6] | [19]
inactive: all other assays above

CN(C)C(=O)C1(N2CCCCC2)CCN(CC[C@@]2(c3ccc(Cl)c(Cl)c3)CN(C(=O)c3ccccc3)CCO2)CC1
active: [4] 29.8 µM | [5] 29.2 µM | [18] 22.9 µM | [7] 12.4 µM | [8] 34.7 µM | [10] 7.1 µM | [11] 29.1 µM | [12] 12.5 µM | [13] 15.6 µM | [14] 18.9 µM | [15] 26.6 µM | [17] 12.3 µM
inactive: [1] | [3] | [9] | [16]

CCCCCCCCCCCC[N+](C)(C)C
inactive: [1] | [2] | [3] | [9]
active: [4] 1.98 µM | [5] 31.9 µM | [7] 15.2 µM | [19] 12.7 µM | [8] 29.4 µM | [11] 18 µM | [13] 20 µM | [14] 26.9 µM | [15] 32 µM | [16] 5.28 µM | [17] 29.8 µM

CC(C)(C)c1csc(-c2cc3cc(OCc4ccccc4CC(=O)O)ccc3o2)n1
active: [5] 10 µM | [7] 17.3 µM | [8] 32 µM | [10] 21.5 µM | [11] 8.45 µM | [13] 18.7 µM | [14] 20 µM | [15] 12.2 µM | [17] 21 µM
inactive: [1] | [4] | [9] | [12] | [16]

c1ccc2n[nH]nc2c1
not listed: [2] | [6] | [9] | [18] | [19]
inactive: all other assays above

Cc1oc2c(NC(=O)c3c(Cl)cccc3Cl)cccc2c1C(C)(C)O
active: [4] 13 µM | [5] 23.6 µM | [7] 21.8 µM | [10] 25 µM | [11] 14.3 µM | [12] 20.7 µM | [13] 13.2 µM | [14] 15 µM | [16] 11.8 µM
inactive: [1] | [3] | [18] | [6] | [8] | [9] | [15] | [17]
